Results published in PubChem BioAssay (Tox21).
Results filed as inconclusive are left out. A call without a number means that no potency is given here. Calls of active or inactive are those of the source. Unless noted, calls come from the whole dose curve; as a rule, active = well fitted curve in the direction sought with a large enough effect in the repeat runs; inconclusive = weak or mixed curves; inactive = no such curve, though single readings can be large; an effect the other way counts as inactive or inconclusive.

Key:
[1] = qHTS assay to identify small molecule agonists of the peroxisome proliferator-activated receptor delta (PPARd) signaling pathway - cell viability counter screen (AID 743211); note: nearly all actives have a fitted effect of over 55% in size
Outline: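 Luminescent ATP viability assay (CellTiter-Glo, 30 min RT) in UAS-bla HEK293H cells carrying the PPAR delta reporter construct, 3000 cells/well, after a 17 h compound treatment at 37 C.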

[2] = molecular target: Peroxisome proliferator-activated receptor delta (Homo sapiens) (UniProt Q03181); test: qHTS assay to identify small molecule agonists of the peroxisome proliferator-activated receptor delta (PPARd) signaling pathway (AID 743212; calls by dose curve)
Sequence of Peroxisome proliferator-activated receptor delta (Homo sapiens) (Q03181 whole entry, looked up): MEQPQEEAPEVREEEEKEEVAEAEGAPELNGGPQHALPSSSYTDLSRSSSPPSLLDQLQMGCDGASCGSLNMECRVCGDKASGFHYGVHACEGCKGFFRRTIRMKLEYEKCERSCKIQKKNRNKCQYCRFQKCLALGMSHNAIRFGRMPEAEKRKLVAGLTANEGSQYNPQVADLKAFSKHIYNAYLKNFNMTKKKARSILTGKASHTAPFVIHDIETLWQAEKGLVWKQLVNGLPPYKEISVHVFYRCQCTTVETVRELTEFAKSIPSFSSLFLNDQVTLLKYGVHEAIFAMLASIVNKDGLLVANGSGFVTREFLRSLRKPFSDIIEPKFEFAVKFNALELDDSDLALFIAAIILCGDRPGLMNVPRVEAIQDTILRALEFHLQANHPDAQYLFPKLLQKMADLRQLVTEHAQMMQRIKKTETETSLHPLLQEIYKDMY
Outline: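 Beta-lactamase reporter readout: a ratiometric FRET signal from the LiveBLAzer substrate after 2 h at room temperature. Compound exposure at 37 °C in PPARδ-bla HEK293H cells driven by an upstream activator sequence.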

[3] = qHTS assay to identify small molecule agonists of the farnesoid-X-receptor (FXR) signaling pathway - cell viability counter screen (AID 743218); note: nearly all actives have a fitted effect of over 45% in size
Outline: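 Luminescence from CellTiter-Glo, read after 30 min at RT, reports viability of GeneBLAzer FXR-UAS-bla HEK 293T cells treated 16 h with compounds in the wells used for the beta-lactamase reporter.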

[4] = qHTS assay to identify small molecule antagonists of the farnesoid-X-receptor (FXR) signaling pathway - cell viability counter screen (AID 743221; active = well fitted cell-killing curve with a large enough effect in the repeat runs, not every such curve was filed as active; note: nearly all actives have a fitted effect of over 50% in size; note: potency is the fitted concentration of half-maximal effect)
Outline: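 In GeneBLAzer FXR-UAS-bla HEK 293T cells stimulated with 50 uM chenodeoxycholic acid (final), compounds acted for 16 h at 37 C. Viability was assessed afterwards by CellTiter-Glo luminescence.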

[5] = qHTS assay to identify small molecule agonists of the vitamin D receptor (VDR) signaling pathway - cell viability counter screen (AID 743224); note: nearly all actives have a fitted effect of over 50% in size; note: potency is the fitted concentration of half-maximal effect
Outline: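 Cytotoxicity counter screen: VDR-bla cells, 16 h compound exposure at 37C, 5% CO2; CellTiter-Glo luminescence, 30 min RT, same wells as bla read.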

[6] = qHTS assay to identify small molecule antagonists of the vitamin D receptor (VDR) signaling pathway - cell viability counter screen (AID 743225); note: nearly all actives have a fitted effect of over 50% in size; note: potency is the fitted concentration of half-maximal effect
Outline: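 Luminescent cell viability (CellTiter-Glo) in VDR-bla HEK 293T cells after 16 h compound exposure at 37C in the presence of 3 nM final 1-alpha,25-dihydroxy vitamin D3.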

[7] = qHTS assay to identify small molecule agonists of the NFkB signaling pathway (AID 1159509; active = well fitted curve in the direction sought with a large enough effect in the signal ratio in the repeat runs, not every such curve was filed as active; the % refers to the signal ratio; note: series mostly up to about 61 µM)
Outline: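 Pathway activation was measured in ME-180 cells stably expressing beta-lactamase under NF-kB response element control. Substrate cleavage was read as the 460/530 nm emission shift after 5 hr compound incubation.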

[8] = qHTS assay to identify small molecule agonists of the endoplasmic reticulum stress response signaling pathway (AID 1159516; active = well fitted activation curve with a large enough effect in the signal ratio in the repeat runs, not every such curve was filed as active; the % refers to the signal ratio; note: potency is the fitted concentration of half-maximal effect)
Outline: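 HeLa ESRE-bla reporter line; cpd 5 h, 37 C/5% CO2; LiveBLAzer B/G FRET substrate 2 h RT; ex 405, em 460/530 nm.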

[9] = qHTS assay to identify small molecule antagonists of the retinoid-related orphan receptor gamma (ROR-gamma) signaling pathway - cell viability counter screen (AID 1159520); note: nearly all actives have a fitted effect of over 50% in size; note: potency is the fitted concentration of half-maximal effect
Outline: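 Cytotoxicity was read from cellular ATP (CellTiter-Glo luminescence) after 16 hr at 37 C with 1 uM doxycycline induction. The inducer was added 2 hr after compound transfer to Tet-on ROR gamma CHO cells.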

[10] = molecular target: Nuclear receptor ROR-gamma (Homo sapiens) (UniProt P51449); test: qHTS assay to identify small molecule antagonists of the retinoid-related orphan receptor gamma (ROR-gamma) signaling pathway (AID 1159521; note: nearly all actives have a fitted effect of over 50% in size; note: potency is the fitted concentration of half-maximal effect)
Outline: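 CHO cells expressing RORγ under a TET-on promoter, luciferase under RORE control. Dox 1 uM final, 16 h; compounds added 2 h prior. Luminescence decrease measured.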

[11] = qHTS assay to identify small molecule agonists of the AP-1 signaling pathway - cell viability counter screen (AID 1159525; calls by dose curve; note: nearly all actives have a fitted effect of over 55% in size)
Outline: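 Intracellular ATP by Cell Titer Glo luminescence (30 min, RT) in the same ME-180 AP-1-bla wells after the 5 h compound exposure at 37 °C. Normalised to tetra n-octyl ammonium bromide and DMSO controls.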

[12] = qHTS assay to identify small molecule agonists of the AP-1 signaling pathway (AID 1159526; calls by dose curve)
[13] = molecular target: Vitamin D3 receptor (Homo sapiens) (UniProt P11473); test: qHTS assay to identify small molecule agonists of the vitamin D receptor (VDR) signaling pathway (AID 743222; calls by dose curve)
Sequence of Vitamin D3 receptor (Homo sapiens) (P11473 whole entry, looked up): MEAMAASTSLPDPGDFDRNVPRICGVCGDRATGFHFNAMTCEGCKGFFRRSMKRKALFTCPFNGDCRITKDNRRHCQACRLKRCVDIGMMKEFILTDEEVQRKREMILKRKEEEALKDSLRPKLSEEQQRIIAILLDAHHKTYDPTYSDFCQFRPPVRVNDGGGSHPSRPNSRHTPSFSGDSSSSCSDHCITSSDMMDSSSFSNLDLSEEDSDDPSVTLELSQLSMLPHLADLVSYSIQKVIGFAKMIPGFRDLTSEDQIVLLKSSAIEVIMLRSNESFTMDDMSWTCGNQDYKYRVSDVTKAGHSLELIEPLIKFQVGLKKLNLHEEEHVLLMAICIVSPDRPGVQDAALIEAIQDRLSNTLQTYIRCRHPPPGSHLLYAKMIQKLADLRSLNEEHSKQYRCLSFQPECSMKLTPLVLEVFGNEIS
Outline: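 Beta-lactamase reporter readout (LiveBLAzer B/G FRET, 2 h RT) in VDR-bla cells after 16 h compound treatment at 37C, 5% CO2; cells pre-incubated 4 h before pin transfer of DMSO solutions.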

[14] = molecular target: Vitamin D3 receptor (Homo sapiens) (UniProt P11473); test: qHTS assay to identify small molecule antagonists of the vitamin D receptor (VDR) signaling pathway (AID 743223; active = well fitted inhibition curve with a large enough effect in the signal ratio in the repeat runs, not every such curve was filed as active; the % refers to the signal ratio)
Outline: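 Agonist 1alpha,25-dihydroxyvitamin D3 (3 nM in well) was added with each compound to VDR-bla cells preincubated 4 h. Cells stood 16 h at 37C, then FRET substrate 2 h at room temperature; fluorescence intensity recorded.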

[15] = qHTS assay to identify small molecule antagonists of the peroxisome proliferator-activated receptor delta (PPARd) signaling pathway - cell viability counter screen (AID 743213); note: nearly all actives have a fitted effect of over 50% in size; note: potency is the fitted concentration of half-maximal effect
Outline: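 Luminescence from CellTiter-Glo, added after the bla read and incubated 30 min at room temperature, gives viability of HEK293H PPARd-bla cells exposed to compounds for 17 h at 37 C with 300 nM L165041.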

[16] = molecular target: Peroxisome proliferator-activated receptor delta (Homo sapiens) (UniProt Q03181); test: qHTS assay to identify small molecule antagonists of the peroxisome proliferator-activated receptor delta (PPARd) signaling pathway (AID 743215; active = well fitted inhibition curve with a large enough effect in the signal ratio in the repeat runs, not every such curve was filed as active; the % refers to the signal ratio;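 note: cells stimulated with agonist L165041 at 300 nM final during compound exposure; series mostly up to about 62 µM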)
Outline: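 HEK293H GeneBLAzer PPARd UAS-bla reporter cells; cpd + L165041 300 nM final, 17 h 37 C; LiveBLAzer B/G FRET substrate 2 h RT; fluorescence intensity read-out. Antagonist mode.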

[17] = qHTS assay to identify small molecule agonists of the endoplasmic reticulum stress response signaling pathway - cell viability counter screen (AID 1159517; calls by dose curve)
Outline: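 ESRE-bla HeLa cells (1,500/well) were plated overnight at 37 C and exposed to compounds for 5 hr. After the 2 hr beta-lactamase substrate read, CellTiter-Glo went into the same wells, and luminescence was read after 30 min at room temperature.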

[18] = molecular target: Bile acid receptor (Homo sapiens) (UniProt Q96RI1); test: qHTS assay to identify small molecule antagonists of the farnesoid-X-receptor (FXR) signaling pathway (AID 743217; active = well fitted inhibition curve with a large enough effect in the signal ratio in the repeat runs, not every such curve was filed as active; the % refers to the signal ratio)
Sequence of Bile acid receptor (Homo sapiens) (Q96RI1 whole entry, looked up): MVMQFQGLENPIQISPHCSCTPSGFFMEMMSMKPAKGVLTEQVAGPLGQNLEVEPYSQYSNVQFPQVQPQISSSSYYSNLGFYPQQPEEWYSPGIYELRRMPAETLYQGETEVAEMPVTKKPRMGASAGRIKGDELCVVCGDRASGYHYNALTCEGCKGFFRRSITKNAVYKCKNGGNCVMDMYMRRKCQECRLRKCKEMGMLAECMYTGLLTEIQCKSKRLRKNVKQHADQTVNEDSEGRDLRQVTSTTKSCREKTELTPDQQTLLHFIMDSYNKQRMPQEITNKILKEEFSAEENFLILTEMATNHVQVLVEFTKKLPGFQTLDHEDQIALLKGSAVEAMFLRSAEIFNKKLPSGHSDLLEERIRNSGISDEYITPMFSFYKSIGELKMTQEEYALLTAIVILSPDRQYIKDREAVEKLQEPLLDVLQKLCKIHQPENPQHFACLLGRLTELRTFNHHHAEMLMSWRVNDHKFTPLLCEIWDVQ
Outline: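 Read-out: beta-lactamase FRET fluorescence (LiveBLAzer B/G substrate, 2 h, room temperature) in GeneBLAzer FXR-UAS-bla HEK 293T cells. Compounds were co-dosed with 50 uM chenodeoxycholic acid (final) and incubated 16 h at 37 °C.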

[19] = molecular target: Bile acid receptor (Homo sapiens) (UniProt Q96RI1); test: qHTS assay to identify small molecule agonists of the farnesoid-X-receptor (FXR) signaling pathway (AID 743220; active = well fitted activation curve with a large enough effect in the signal ratio in the repeat runs, not every such curve was filed as active; the % refers to the signal ratio)
Outline: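 FXR-UAS-bla HEK 293T cells carrying a UAS-driven beta-lactamase reporter were plated for 5 h at 37C/5% CO2, then exposed to DMSO-dissolved Tox21 10K compounds for 16 h at 37C. A LiveBLAzer B/G FRET substrate was loaded for 2 h at room temperature before fluorescence reading.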

C=C(C)C(=O)OCCCCCCCCCCCCC
Potency [1]: inactive | Potency [2]: inactive | Potency [3]: inactive | Potency [4]: inactive | Potency [5]: inactive | Potency [6]: inactive | Potency [7]: inactive | Potency [8]: inactive | Potency [9]: inactive | Potency [10]: inactive | Potency [11]: inactive | Potency [12]: inactive

O=C(OC(=O)c1ccccc1)c1ccccc1
Potency [1]: inactive | Potency [2]: inactive | Potency [3]: inactive | Potency [4]: inactive | Potency [13]: inactive | Potency [5]: inactive | Potency [6]: inactive | Potency [7]: inactive | Potency [8]: inactive | Potency [9]: inactive | Potency [10]: inactive | Potency [11]: inactive | Potency [12]: inactive

CC(C)C(O)(c1ccc(OC(F)(F)F)cc1)c1cncnc1 (centres undefined)
Potency [1]: inactive | Potency [3]: inactive | Potency [4]: inactive | Potency [13]: inactive | Potency [14]: inactive | Potency [5]: inactive | Potency [6]: inactive | Potency [7]: inactive | Potency [8]: inactive | Potency [9]: inactive | Potency [10]: inactive | Potency [11]: inactive | Potency [12]: inactive

CC[N+](CC)(CCNC(=O)C(=O)NCC[N+](CC)(CC)Cc1ccccc1Cl)Cc1ccccc1Cl
Potency [1]: inactive | Potency [2]: inactive | Potency [15]: inactive | Potency [16]: inactive | Potency [3]: inactive | Potency [4]: inactive | Potency [5]: inactive | Potency [6]: inactive | Potency [7]: inactive | Potency [17]: inactive | Potency [9]: inactive | Potency [10]: inactive | Potency [12]: inactive

CC[C@]1(O)C[C@H]2CN(CCc3c([nH]c4ccccc34)[C@@](C(=O)OC)(c3cc4c(cc3OC)N(C=O)[C@H]3[C@@](O)(C(=O)OC)[C@H](OC(C)=O)[C@]5(CC)C=CCN6CC[C@]43[C@@H]65)C2)C1
Potency [1]: inactive | Potency [2]: inactive | Potency [15]: inactive | Potency [16]: inactive | Potency [3]: inactive | Potency [4]: inactive | Potency [6]: inactive | Potency [7]: inactive | Potency [17]: inactive | Potency [9]: inactive | Potency [11]: inactive

C=CC(=O)[O-].C=CC(=O)[O-].[Zn+2]
Potency [1]: inactive | Potency [2]: inactive | Potency [15]: inactive | Potency [16]: inactive | Potency [3]: inactive | Potency [4]: inactive | Potency [13]: inactive | Potency [14]: inactive | Potency [5]: inactive | Potency [6]: inactive | Potency [7]: inactive | Potency [17]: inactive | Potency [9]: inactive | Potency [10]: inactive | Potency [11]: inactive

COc1ccccc1NC(=O)c1cc2ccccc2cc1O
Potency [15]: 43.6 µM (active) | Potency [5]: 21.9 µM (active) | Potency [6]: 38.9 µM (active) | Potency [7]: inactive | Potency [8]: inactive | Potency [17]: inactive | Potency [11]: inactive | Potency [12]: inactive

Oc1cc2c(cc1O)[C@H]1c3ccc(O)c(O)c3OC[C@@]1(O)C2
Potency [1]: inactive | Potency [2]: inactive | Potency [15]: inactive | Potency [4]: inactive | Potency [5]: inactive | Potency [6]: inactive | Potency [7]: inactive | Potency [17]: inactive | Potency [9]: inactive | Potency [10]: 13.9 µM (active) | Potency [11]: inactive | Potency [12]: inactive

CCCCC(CC)CN (centres undefined)
Potency [13]: inactive | Potency [14]: inactive | Potency [5]: inactive | Potency [7]: inactive | Potency [8]: inactive | Potency [9]: inactive | Potency [12]: inactive

O=C(O)c1cccc(-c2noc(-c3ccccc3F)n2)c1
Potency [15]: inactive | Potency [4]: 11.9 µM (active) | Potency [13]: inactive | Potency [5]: inactive | Potency [7]: inactive | Potency [8]: inactive | Potency [9]: inactive | Potency [12]: inactive

OCCOCC#CCOCCO
Potency [1]: inactive | Potency [2]: inactive | Potency [15]: inactive | Potency [3]: inactive | Potency [13]: inactive | Potency [5]: inactive | Potency [6]: inactive | Potency [7]: inactive | Potency [8]: 49 µM (active) | Potency [17]: inactive | Potency [11]: inactive | Potency [12]: inactive

CC1=C(Br)C(=O)C(Br)=C/C1=C(/c1ccccc1S(=O)(=O)O)c1cc(Br)c(O)c(Br)c1C
Potency [1]: inactive | Potency [2]: inactive | Potency [16]: inactive | Potency [18]: inactive | Potency [3]: inactive | Potency [19]: inactive | Potency [4]: inactive | Potency [13]: inactive | Potency [5]: inactive | Potency [7]: inactive | Potency [17]: inactive | Potency [9]: 16.5 µM (active) | Potency [10]: 18.6 µM (active) | Potency [11]: inactive | Potency [12]: inactive
